Bioassay records deposited in PubChem BioAssay by National Center for Advancing Translational Sciences (NCATS).
D1 antagonist: Antagonist of Human D 1 Dopamine Receptor: qHTS. D(1A) dopamine receptor (Homo sapiens), P21728. HEK293 TREx D1 cells, calcium flux, dopamine EC80; stronger effect = lower value. activity change, negative = inhibition, % at 10 µM. actives 3.2% (n = 360,000). AID 504652, 2011; in the data active = activity change below about -30%; also: % is scaled to controls: 0 for no effect and ±100 for the full control effect
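Inducible Hek293 Trex D1 cells (tetracycline, overnight, 30 C). Calcium dye 30–90 min RT. Antagonist mode: EC80 dopamine added after 180 s compound read.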
D1 agonist: Allosteric Agonists of the Human D1 Dopamine Receptor: qHTS. D(1A) dopamine receptor (Homo sapiens), P21728. HEK293 T-REx D1 cells, calcium flux, agonist mode. activation, % at 2 µM. actives 1% (n = 360,000); in the data active = activation above about 30%; also: 0% is about no effect
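Agonism was scored from calcium flux recorded over 180 s (1 read/s) after pintool compound addition, following a 10-cycle baseline. Cells were inducible force-coupled HEK293 TREx D1, plated overnight at 30 C and loaded with no-wash calcium dye.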
ERG Ets-DNA blk: qHTS for Small Molecule Inhibitors of the ERG Ets/DNA interaction | Transcriptional regulator ERG (Homo sapiens), P11308 | actives 0.028% (n = 370,000) | Potency, µM (top dose mostly 76.9 µM), for inactives: at the highest dose FP activity, negative = inhibition, actives largely listed as inhibitors | fluorescence polarization, His-ERG Ets domain / labelled DNA; active = well fitted inhibition curve with a large enough effect in the polarisation, with a control signal flat; inconclusive = small, poorly fitted or top-dose-only effect, or effect the other way, or a change in a side signal; inactive = no such curve, though single readings can be large or run the other way; the % refers to the polarisation;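 also: polarization taken with two DNA probes labelled with fluorescein and Texas red; potency is read from the fitted curve at half-maximal effect; % of control where 0% means no effect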
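His-tagged ERG Ets domain (1 uM in the protein solution; 300mM KCl, 50mM Tris-HCl, 1mM EDTA, 1mM DTT, pH 7.5) received compound, then a probe mix of 5 nM fluorescein-DNA and 100nM Texas-615-DNA. Fluorescence polarization was read for both dyes.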
D1 PAM: Potentiators of Human D1 Dopamine Receptor: qHTS. HEK293 TREx D1 cells, calcium flux, dopamine EC20 potentiation. potentiation, % at 10 µM. D(1A) dopamine receptor (Homo sapiens), P21728. actives 0.036% (n = 360,000); in the data active = potentiation above about 30%; also: 0% is about no effect
D3 antag: qHTS of D3 Dopamine Receptor Antagonist: qHTS; actives 2.5% (n = 360,000); D3R cells, DiscoveRx beta-arrestin luminescence, antagonist mode; stronger effect = lower value; D(3) dopamine receptor (Homo sapiens), P35462; max response, negative = inhibition, %; AID 652054, 2013; in the data active = max response below about -50%; inconclusive = no clear call, values can overlap the other calls; also: % is scaled to controls: 0 for no effect and ±100 for the full control effect
Target sequence (P35462 whole entry, looked up): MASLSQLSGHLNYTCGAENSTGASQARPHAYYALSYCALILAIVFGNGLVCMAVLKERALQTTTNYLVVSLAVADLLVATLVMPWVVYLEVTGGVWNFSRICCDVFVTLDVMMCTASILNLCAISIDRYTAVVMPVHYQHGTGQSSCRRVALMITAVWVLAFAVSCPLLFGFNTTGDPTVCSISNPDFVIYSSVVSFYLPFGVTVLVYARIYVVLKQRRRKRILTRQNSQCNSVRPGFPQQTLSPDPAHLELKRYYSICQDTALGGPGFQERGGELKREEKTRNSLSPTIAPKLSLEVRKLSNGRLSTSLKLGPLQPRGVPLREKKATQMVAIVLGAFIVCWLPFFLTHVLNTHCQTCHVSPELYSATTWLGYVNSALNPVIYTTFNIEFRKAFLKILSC
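Cells plated overnight at 1500 cells/well, then exposed to library compounds with dopamine controls for 90 minutes at 37 degrees C. DiscoveRx reagent added for 30–60 minutes at room temperature; luminescence read, quantitative HTS format.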
DRD3 agonist: qHTS of D3 Dopamine Receptor Agonist: qHTS; D3R DiscoveRx beta-arrestin cells, luminescence, 90 min; actives 0.58% (n = 410,000); AID 652048, 2013; max activation, %; D(3) dopamine receptor (Homo sapiens), P35462; in the data active = max activation above about 30%; also: 0% is about no effect
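Agonist mode: compounds and dopamine controls were applied to plated cells for 90 min at 37 degrees C after an overnight attachment at 1500 cells/well. Luminescent read-out followed 30 - 60 minutes at room temperature with DiscoveRx detection reagent.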
Starred values were filed as active, the others as inactive; u = inconclusive; x = no result given. Most compounds without a hit are left out; they make up all but 6.1% or so of the library.

SMILES	D1 antagonist	D1 agonist	ERG Ets-DNA blk	D1 PAM	D3 antag	DRD3 agonist
Nc1nc(NCc2ccco2)nc(N2CCCCC2)c1[N+](=O)[O-]	-3.7	2.4	-11.7%	-3.0	24.8	1.8
Cc1nc2cc(-c3sccc3-n3cccc3)nn2c(C)c1C	x	x	0.9%	x	2.8	3.7
CCOC(=O)C1(CC2CC2)CCN(S(=O)(=O)C[C@]23CC[C@H](CC2=O)C3(C)C)CC1	1.5	5.8	-1.6%	-3.9	-12.4	-6.2
O=C(C1CCN(C2CCN(C/C=C/c3ccccc3)CC2)CC1)N1CCOCC1	6.3	4.5	4.7%	-4.9	-1.2	-4.4
Cc1ccc(S(=O)(=O)c2nnn3c2nc(NC(C)C)c2cc(Cl)ccc23)cc1C	-52.0*	0.0	-2.4%	-4.4	x	5.4
N[C@@H](Cc1ccc(O)cc1)c1nnc([C@H](CCC(=O)O)NC(=O)C2CCNCC2)o1	-41.3*	-0.5	-17.0%	-2.5	-13.5	12.6
FC(F)(F)c1nnc(-c2ccccc2)nc1Sc1ccc(Cl)cc1	-1.6	7.3	-17.0%	7.3	-93.1*	-9.0
O=C(NC1CCSC1=O)c1cccc(C(=O)NC2CCSC2=O)c1 (stereo unspecified)	-11.0	0.4	2.7%	0.0	-14.7	1.0
Cc1c(/C=N/n2cnnc2)c2ccccc2n1CCOc1ccc(Cl)cc1	-2.0	2.2	-3.0%	-3.5	16.5	7.7
CCc1ccc(N/C(SC)=C(/C#N)C(N)=O)cc1	10.5	-0.8	3.0%	-5.2	7.2	-5.1
Cc1ccc(C)c(N2CCN(C(=O)NCc3noc4ccc(C)cc34)CC2)c1	8.2	-0.2	4.7%	-5.4	x	6.1
CN1CCC(N(C)S(=O)(=O)c2ccc(NC(=O)COc3ccc(Br)cc3Cl)cc2)CC1	-44.4*	30.6*	20.0%	-15.7	-17.7	-17.4
O=C1Nc2cc(C(=O)N3CCN(c4ccccn4)CC3)ccc2S/C1=C\c1ccccc1	10.4	0.5	4.8%	5.2	27.9	3.0
O=C(COc1ccccc1)N1CCN(S(=O)(=O)c2ccc(Br)cc2)CC1	-25.7	9.3	3.1%	0.1	15.3	1.5
c1ccc(-n2cc(CNCCc3cscn3)c(-c3ccc4c(c3)OCO4)n2)cc1	9.6	6.4	20.5%	0.7	-61.9*	-23.8
C=C[C@@H]1c2cc(C)ccc2N(S(=O)(=O)c2ccc(C)cc2)[C@H](c2ccc(OC(C)=O)cc2)C1(C#N)C#N	x	39.6*	3.6%	-0.3	u	-27.1
COc1cccc(CNC(=O)CC2Sc3ccccc3NC2=O)c1 (stereo unspecified)	30.6	-2.8	-12.3%	10.7	-7.5	-3.4
Cc1ccc(-c2nc(C#N)c(NCc3ccco3)o2)cc1	-19.0	1.8	-2.0%	-1.7	13.5	2.5
O=C(NCc1ccc2c(c1)OCO2)C1CCCN(S(=O)(=O)c2cccc3cccnc23)C1 (stereo unspecified)	-22.4	-0.8	8.4%	-7.0	13.6	3.3
CCn1c(C(=O)Nc2c(C)cccc2C)cc2sc(Cl)cc21	-42.2*	1.3	4.1%	-9.1	x	-5.2
CN(Cc1ccccc1)C(=O)C1CCN(Cc2cc3ccccc3n2Cc2ccccc2)CC1	11.8	4.5	-0.7%	1.6	x	-10.2
O=C(CCCOc1ccccc1)Nc1nncs1	-34.7*	2.9	-2.1%	-3.3	-12.5	-0.1
COc1ccc(C2/C=C\CN(C(=O)C3CCCC3)CC(=O)N2Cc2ccc(F)cc2)cc1 (stereo unspecified)	-34.3*	6.7	10.4%	-7.3	-14.7	-22.1
O=C1C(=O)c2c(C(=O)c3ccccc3)coc2-c2ccccc21	-57.1*	0.0	x	-1.8	-25.5	1.6
CCCN1C(=O)/C(=C/c2ccc(N3CCCC3)c(C)c2)NC1=S	x	x	u	x	u	0.7
SMILES	D1 antagonist	D1 agonist	ERG Ets-DNA blk	D1 PAM	D3 antag	DRD3 agonist
CC1C(=O)N2CCCc3cc(NC(=O)C(=O)NCCc4ccccc4)cc1c32 (stereo unspecified)	-35.1*	2.7	-6.1%	-16.4	18.9	0.5
COc1ccc(-c2csc(NC(=O)c3ccccc3NS(=O)(=O)c3ccc(C)cc3)n2)cc1	-39.5*	9.2	x	-9.2	6.2	8.3
COc1ccc(N/C(N)=N/c2nc(C)cc(=O)[nH]2)cc1	-36.6*	4.5	3.7%	-1.6	-3.1	-2.3
CCCc1nc2ccc(Br)cn2c1Cc1ccccc1OC	x	x	x	x	-19.2	77.6*
Cc1csc(SCc2nc3scc(-c4ccccc4)c3c(=O)[nH]2)n1	21.5	4.4	-4.4%	1.9	-7.7	4.8
O=C(CCN1CCN(c2ccccc2)CC1)N/N=C/c1ccccc1OC(F)F	-20.5	0.9	17.2%	-10.9	-69.6*	-20.6
CCN1CCCC1CN(Cc1cc2ccc(C)cc2[nH]c1=O)C(=S)Nc1ccc(OC)cc1 (stereo unspecified)	-9.4	-0.5	3.0%	4.4	-63.9*	-8.4
COc1cc(C=O)ccc1OCCCOc1ccccc1C(=O)O	-4.9	0.8	-7.7%	-4.5	-54.7*	4.5
CCC1=NN2C(=N)/C(=C/c3c(C)nn(-c4ccccc4)c3Cl)C(=O)N=C2S1	-4.8	-0.2	-3.1%	-3.5	13.8	-2.3
CC(C)CCN1CC(C(=O)N2CCN(c3ccc(F)cc3)CC2)CC1=O (stereo unspecified)	1.4	1.1	2.3%	-4.3	0.0	5.2
COc1ccc(Nc2ccc3c(c2)=NC2(CCCCC2)[N+]=3[O-])cc1	-4.3	1.2	2.7%	-4.3	-67.9*	-0.2
CCCCc1cc(O)c(CCCC)c(O)c1	-8.4	102.2*	1.6%	-10.6	-13.1	-4.4
COc1ccc(-n2nc3c(N4CCC(C(=O)NCc5cccc(F)c5)CC4)nnc(C)c3c2C)cc1	6.3	3.5	-0.4%	1.0	x	-13.7
Cc1ccc(S(=O)(=O)N2CCCCC2)cc1NC(=O)c1cc(=O)[nH]c2ccccc12	-1.5	1.2	-0.3%	-5.2	-9.6	-0.6
CC(=O)c1ccc(OC2(C)CCN(Cc3cc4ccccc4[nH]3)C2)cc1 (stereo unspecified)	x	x	x	x	-55.0*	-20.4
C=CCN1C2CCCC1CC(NC(=S)Nc1ccc(Cl)cc1)C2 (stereo unspecified)	-84.4*	22.7	-0.6%	-1.3	3.3	-9.1
